TDP-43 yeast inh – qHTS of TDP-43 Inhibitors; TDP-43 expressing yeast growth rescue, BacTiter-Glo, 24 h; Potency, µM (series often up to 46.1 µM), for the others: at the highest dose growth rescue (activation), hits mostly activators; 410,000 tested, 1.8% active; AID 652104, 2013; also: % of control where 0% means no effect; nearly all actives have a fitted effect of over 50% in size
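Yeast expressing TDP-43 (pregrown in raffinose, seeded at OD600=0.02 in galactose medium) exposed to compounds 24 hr at 30 deg C. Growth read by BacTiter-Glo luminescence; rescue of toxicity appears as increased signal.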
aSyn rescue – qHTS of alpha-syn Inhibitors. Yeast expressing alpha-synuclein, growth rescue, BacTiter-Glo, 24 h. Potency, µM (doses to about 46.1 µM), inactives show at the top dose growth rescue (activation), hits mostly activators. 370,000 tested, 0.14% active. AID 652106, 2013; also: % of control where 0% means no effect; nearly all actives have a fitted effect of over 65% in size
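Screening used galactose-induced yeast with toxic alpha-synuclein levels, exposed to compound for 24 hr at 30 deg C. Cell growth, read with BacTiter-Glo luminescence, gave the measured signal.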
Abeta yeast res – qHTS for compounds that reverse cellular toxicity of Amyloid beta (A-beta) peptide in yeast: Primary Screen | 410,000 tested, 0.063% active | yeast expressing A-beta42, growth rescue, OD600, 48 h; response scale: 0% DMSO, 100% iron-clioquinol control | Potency, µM (top dose mostly 46.1 µM), actives largely listed as activators; also: nearly all actives have a fitted effect of over 55% in size
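Yeast A-beta toxicity model in growth medium with pinned compounds, 48 h at 30 C; growth read as absorbance at 600 nm. Normalized to FeCl3/clioquinol equimolar mix (positive) and DMSO (negative).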
FUS suppressor – qHTS for Suppressors of FUS Proteinopathy: Primary screen using FUS-linked yeast assay. S. cerevisiae FUS-expressing, growth rescue, OD600, 24 h. Potency, µM (series often up to 76.6 µM), hits mostly activators. 390,000 tested, 0.24% active. AID 1347120, 2019;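 also: plate controls were DMSO vehicle for no effect and reference control for full effect; nearly all actives have a fitted effect of over 55% in size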
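Read-out: OD at 600 nm after 24hr at 30C, reporting rescue of FUS-induced yeast toxicity. Cells at OD 0.005 in galactose (2%) minimal medium; compounds tested in a dilution series; CP55940 titration from 92uM final as control.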
* hit, by the source's call. Shown are actives, neighbours in structure and some others; about 2.1% of the full set was active somewhere. Calls follow the shape of the dose curve; as a rule, active = well fitted curve in the direction sought with a large enough effect; inconclusive = small, poorly fitted or top-dose-only effect, or another doubt; inactive = no such curve, though single readings can be large; an effect the other way counts as inactive or inconclusive. Potency is read from the fitted curve at half-maximal effect.

How did CCCCCCCCN1C(=O)[C@@H](CC(=O)N2CCN(C(=O)C3CC3)CC2)C[C@@]2(C(=O)OC)C1=C[C@H](COCc1ccccc1)O[C@@H]2C do in these assays?
FUS suppressor: 28µM*

Results for O=C(Nc1nnc(-c2ccc(Cl)cc2)o1)Nc1ccccc1Cl ?
TDP-43 yeast inh: 23%; aSyn rescue: 1%; Abeta yeast res: inactive; FUS suppressor: inactive

Results for O=[N+]([O-])c1ccc(Sc2cccc[n+]2[O-])c2nonc12 ?
TDP-43 yeast inh: inconclusive; aSyn rescue: 0.56µM*; Abeta yeast res: inactive; FUS suppressor: inactive

What do the screens show for `CCCCOc1ccc(CNC(=O)CCCN2C(=O)CSc3c2c(C)nn3-c2ccccc2)cc1`?
TDP-43 yeast inh: 28µM*; Abeta yeast res: inactive; FUS suppressor: inconclusive

Results for O=C(C1CCN(c2ncnc3c2sc2cccc(F)c23)CC1)N1CCN(Cc2ccc(F)cc2)CC1 ?
FUS suppressor: inactive

Results for C/C(=N\NC(=S)NCc1ccccc1)c1ccccc1F ?
TDP-43 yeast inh: -11%; aSyn rescue: -8%; Abeta yeast res: 11µM*; FUS suppressor: inactive

What do the screens show for `Cc1ccccc1NC(=O)/C(=C/c1ccccc1)c1ccccc1`?
TDP-43 yeast inh: 18%; aSyn rescue: -9%; Abeta yeast res: inactive; FUS suppressor: inactive

What do the screens show for `Cc1cccc2sc(N(Cc3cccnc3)C(=O)Cc3ccccc3)nc12`?
TDP-43 yeast inh: 13µM*; Abeta yeast res: inactive; FUS suppressor: inactive

Results for O=c1oc2ccccc2c2[nH]ccc12 ?
TDP-43 yeast inh: -19%; aSyn rescue: 7%; Abeta yeast res: inactive; FUS suppressor: inactive

Results for CC(C)(C)CCN1C[C@@H]2C(CNC(=O)c3cc(Cl)cc(Cl)c3)[C@@H]2C1 (stereo partly specified) ?
FUS suppressor: inactive

How did CCS(=O)(=O)n1nc(-c2ccc(Cl)cc2)nc1SC do in these assays?
TDP-43 yeast inh: 16µM*; aSyn rescue: 0%; Abeta yeast res: inactive; FUS suppressor: inactive

What do the screens show for `CCCC(=O)N1CCC1(C)C(=O)Nc1ccc(-n2cccc2)cc1` (stereo unspecified)?
TDP-43 yeast inh: 20µM*; aSyn rescue: 3%; Abeta yeast res: inactive; FUS suppressor: inactive

How did Cc1nc2nncn2c(NCc2ccc(F)cc2)c1C do in these assays?
TDP-43 yeast inh: 4%; Abeta yeast res: inactive; FUS suppressor: inactive

How did CCOc1ncccc1C(=O)Nc1ccc(Cl)cc1 do in these assays?
TDP-43 yeast inh: 11µM*; aSyn rescue: -6%; Abeta yeast res: inactive; FUS suppressor: inactive

Results for CCn1c(SCC(=O)Nc2nc(-c3ccc(C)cc3)cs2)nnc1-c1ccccc1O ?
TDP-43 yeast inh: 20µM*; aSyn rescue: -3%; Abeta yeast res: inactive; FUS suppressor: inactive

What do the screens show for `COc1cccc(NC(=O)Nc2nc3ncccn3c2-c2ccc(C(F)(F)F)cc2)c1`?
FUS suppressor: inactive

Results for CCC1CN(C(=O)N2CCC(C(=O)NCc3cccc(F)c3)CC2)c2cc(C)ccc2O1 (stereo unspecified) ?
TDP-43 yeast inh: 5%; Abeta yeast res: inconclusive; FUS suppressor: inactive

What do the screens show for `Nc1ccc(CNC(=O)OCC2c3ccccc3-c3ccccc32)cc1`?
TDP-43 yeast inh: 14µM*; aSyn rescue: 8%; Abeta yeast res: inactive; FUS suppressor: inconclusive
